Data on 33 compounds can be found in ChEMBL document CHEMBL1961873, “Compounds: GSK PKIS; Assays: Nanosyn kinase panel” (2012).

In the first experiment the target is Serine/threonine-protein kinase PAK 5 (Homo sapiens) (UniProt Q9P286). The settings on record: at 1 µM.
Serine/threonine-protein kinase PAK 5 (Homo sapiens), sequence (Q9P286 whole entry, looked up): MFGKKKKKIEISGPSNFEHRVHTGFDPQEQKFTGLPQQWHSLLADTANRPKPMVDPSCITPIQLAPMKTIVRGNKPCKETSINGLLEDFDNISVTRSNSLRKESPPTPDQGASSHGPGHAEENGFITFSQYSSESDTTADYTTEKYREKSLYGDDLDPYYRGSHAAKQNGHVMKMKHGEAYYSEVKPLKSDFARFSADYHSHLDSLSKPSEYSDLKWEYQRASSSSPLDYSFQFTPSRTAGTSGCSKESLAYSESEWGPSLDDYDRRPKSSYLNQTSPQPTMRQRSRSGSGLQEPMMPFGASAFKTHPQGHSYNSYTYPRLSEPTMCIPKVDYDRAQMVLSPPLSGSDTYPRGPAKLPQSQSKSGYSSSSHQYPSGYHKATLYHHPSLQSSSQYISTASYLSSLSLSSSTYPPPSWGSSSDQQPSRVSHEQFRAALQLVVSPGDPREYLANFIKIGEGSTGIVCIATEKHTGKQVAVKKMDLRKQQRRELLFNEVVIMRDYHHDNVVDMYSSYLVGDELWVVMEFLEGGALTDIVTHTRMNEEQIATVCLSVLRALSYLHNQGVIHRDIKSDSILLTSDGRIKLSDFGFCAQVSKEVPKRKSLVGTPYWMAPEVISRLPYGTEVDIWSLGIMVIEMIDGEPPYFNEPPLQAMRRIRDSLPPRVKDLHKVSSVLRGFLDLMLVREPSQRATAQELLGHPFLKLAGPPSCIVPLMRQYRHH
In general, inhibition refers to the change of the read-out against control, counted positive when it falls. In the case of `c1ccc(COc2ccc(Nc3ncnc4ccc(-c5ccco5)cc34)cc2)cc1`, the inhibition was -4.07%.
Still for that read-out and setting: the figure for `COc1ccc2c(-c3ccnc(Nc4cccc(OC(F)(F)F)c4)n3)cnn2n1` is 5.84%.
As to `CN1CCC(n2cnc(-c3ccc(F)cc3)c2-c2ccnc(N)n2)CC1`, the inhibition is 3.69%.
On the same count and under the same terms, the figure for `COc1ccc(-c2cc(-c3c[nH]nc3-c3ccccn3)ccn2)cc1` is 1.94%; for `Cc1cccc(Nc2ncc(-c3ccccc3)o2)c1` it is 10.2%.
On the same count and under the same terms, in the case of `COC(=O)c1sc(-n2cnc3cc(OC)c(OC)cc32)cc1OCc1ccccc1C(F)(F)F` it was -4.74%; in that of `N#Cc1c(NC(=O)CN2CCOCC2)sc2c1CCCC2`, 3.24%.
The same measure, in the same setting: the figure for `COc1ccc(-c2cc3c(N)ncnc3o2)cc1` is -1.65%; for `N#Cc1c(NC(=O)c2ccc(F)cc2)sc2c1CCCC2` it is -0.51%.
Turning to `Cc1ccc2c(-c3ccnc(Nc4ccccc4)n3)c(-c3ccc(F)cc3)nn2n1`, the inhibition was determined as 2.93%.
With `CNC(=O)c1cc(-c2ccc(F)cc2)cc(-c2ccc(S(=O)(=O)N3CCCC3)cc2)c1N`, the inhibition is 3.67%.
`Cc1ccc(O)cc1Nc1ccnc2cc(-c3ccccn3)ccc12`: the inhibition was determined as 0.07%.
Turning to `CCc1nn2ncccc2c1-c1ccnc(NC2CC2)n1`, the inhibition turned out to be 0.37%.
The same measure, in the same setting: in the case of `CCCN1CCC(c2ccc(Nc3nc(Nc4cc(F)ccc4C(N)=O)c4cc[nH]c4n3)c(OC)c2)CC1` it was 22.6%; in that of `Fc1ccc(-c2nn3ccccc3c2-c2ccncc2)cc1`, -4.35%; in that of `O=C(O[C@H]1CN[C@H](C#Cc2cc3ncnc(Nc4ccc(Cc5ccccc5)cc4)c3s2)C1)N1CCOCC1`, 0.17%.
With `COc1ccc(-c2nn3ncccc3c2-c2ccnc(Nc3ccc4c(c3)OCCO4)n2)cc1`, the inhibition is -5%.
In the case of `CN(C)CCOc1ccc(-c2nc(-c3ccncc3)c(-c3ccc4c(c3)CC/C4=N\O)[nH]2)cc1`, the inhibition was 7.07%.
As to `CCN1CCC(CC(=O)Nc2n[nH]c3nnc(-c4cccc(F)c4F)cc23)CC1`, the inhibition is 0.92%.
The same measure, in the same setting: in the case of `COc1cccc(-c2c[nH]c3c(N/N=C/c4ccncc4)ncnc23)c1` it was 0.73%; in that of `Fc1ccc(-c2nn3ncccc3c2-c2ccnc(Nc3ccc4c(c3)OCCO4)n2)cc1`, -2.83%.
For the compound `COc1cc(Nc2nccc(Nc3ccc4c(C)n[nH]c4c3)n2)cc(OC)c1OC`, the inhibition worked out at 15.3%.
On to `CC(C)COC(=O)c1ccc2c(c1)/C(=C/Nc1ccc(S(N)(=O)=O)cc1)C(=O)N2`, for which the inhibition was 5.79%.
Consider `NS(=O)(=O)c1ccc(N/N=C2\C(=O)Nc3ccc4ncccc4c32)cc1`, for which the inhibition is 3.21%.
Consider `COc1cc(N2CCN(C(C)C)CC2)ccc1Nc1nc(Nc2ccc(F)cc2C(N)=O)c2cc[nH]c2n1`, for which the inhibition is 27.4%.
Still for that read-out and setting: in the case of `CCn1c(-c2nonc2N)nc2c(C#CC(C)(C)O)ncc(OC3CCNCC3)c21` it was 80.1%; in that of `CNC(=O)c1cccc(C#Cc2cncnc2Nc2ccc(OCc3cccc(F)c3)c(Cl)c2)c1`, -2.53%; in that of `Fc1cccc(COc2ccc(Nc3ncnc4sc(-c5ccco5)cc34)cc2Cl)c1`, 4.77%.
For `c1ccc(-c2nc3n(c2-c2ccc4c(c2)OCO4)CCC3)nc1`, the inhibition is -0.63%.
On to `O=S(=O)(CCNCc1ccc(-c2ccc3ncnc(Nc4ccc(OCc5cccc(F)c5)c(Cl)c4)c3c2)o1)c1ccccc1`, for which the inhibition stood at 5.17%.
Consider `COc1cc(/C=N/Nc2ncnc3[nH]ncc23)ccc1O`, for which the inhibition was 11.8%.
The same measure, in the same setting: in the case of `CS(=O)(=O)CCNCc1coc(-c2ccc3ncnc(Nc4ccc(OCc5ccccc5)cc4)c3c2)c1` it was 3.38%; in that of `COc1cc2c(cc1Nc1nc(Nc3ccsc3C(N)=O)c3cc[nH]c3n1)N(C(=O)CN(C)C)CCC2(C)C`, -3.07%.

The target in the next experiment is Serine/threonine-protein kinase PAK 6 (Homo sapiens) (UniProt Q9NQU5). Particulars: at 0.1 µM.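 Further: mean PAK6 inhibition reported from the GSK PKIS screen.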
Serine/threonine-protein kinase PAK 6 (Homo sapiens), sequence (Q9NQU5 whole entry, looked up): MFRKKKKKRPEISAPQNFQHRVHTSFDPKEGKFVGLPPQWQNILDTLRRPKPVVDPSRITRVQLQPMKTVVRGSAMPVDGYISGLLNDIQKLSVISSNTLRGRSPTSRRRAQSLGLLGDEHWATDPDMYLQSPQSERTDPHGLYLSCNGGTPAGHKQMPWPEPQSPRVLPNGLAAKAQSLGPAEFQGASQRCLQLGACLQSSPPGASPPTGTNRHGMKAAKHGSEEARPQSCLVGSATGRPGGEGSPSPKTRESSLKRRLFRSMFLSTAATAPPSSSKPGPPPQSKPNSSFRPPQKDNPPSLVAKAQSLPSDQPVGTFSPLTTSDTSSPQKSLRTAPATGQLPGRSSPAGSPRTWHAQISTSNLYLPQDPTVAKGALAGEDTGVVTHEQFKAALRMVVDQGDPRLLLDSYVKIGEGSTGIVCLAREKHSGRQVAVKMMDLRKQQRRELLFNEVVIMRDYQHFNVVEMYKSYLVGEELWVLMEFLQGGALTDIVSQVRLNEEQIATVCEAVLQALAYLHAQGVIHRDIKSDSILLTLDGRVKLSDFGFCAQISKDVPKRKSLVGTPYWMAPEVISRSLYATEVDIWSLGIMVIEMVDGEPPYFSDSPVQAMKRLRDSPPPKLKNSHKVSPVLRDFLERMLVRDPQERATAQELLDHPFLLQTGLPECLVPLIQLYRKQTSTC
On to `c1ccc(COc2ccc(Nc3ncnc4ccc(-c5ccco5)cc34)cc2)cc1`, for which the inhibition is 3.06%.
For `COc1ccc2c(-c3ccnc(Nc4cccc(OC(F)(F)F)c4)n3)cnn2n1`, the inhibition was determined as 5.76%.
Still for that read-out and setting: the figure for `CN1CCC(n2cnc(-c3ccc(F)cc3)c2-c2ccnc(N)n2)CC1` is -8.92%; for `COc1ccc(-c2cc(-c3c[nH]nc3-c3ccccn3)ccn2)cc1` it is 6.89%; for `Cc1cccc(Nc2ncc(-c3ccccc3)o2)c1` it is -4.69%.
The same measure, in the same setting: the figure for `COC(=O)c1sc(-n2cnc3cc(OC)c(OC)cc32)cc1OCc1ccccc1C(F)(F)F` is -7.92%.
Same read-out and setting: in the case of `N#Cc1c(NC(=O)CN2CCOCC2)sc2c1CCCC2` it was 0.72%; in that of `COc1ccc(-c2cc3c(N)ncnc3o2)cc1`, -8.16%.
Take `N#Cc1c(NC(=O)c2ccc(F)cc2)sc2c1CCCC2`: the inhibition was -7.52%.
Still for that read-out and setting: in the case of `Cc1ccc2c(-c3ccnc(Nc4ccccc4)n3)c(-c3ccc(F)cc3)nn2n1` it was 1.48%; in that of `CNC(=O)c1cc(-c2ccc(F)cc2)cc(-c2ccc(S(=O)(=O)N3CCCC3)cc2)c1N`, -9.04%.
On the same count and under the same terms, the figure for `Cc1ccc(O)cc1Nc1ccnc2cc(-c3ccccn3)ccc12` is 4.84%.
Turning to `CCc1nn2ncccc2c1-c1ccnc(NC2CC2)n1`, the inhibition is -9.47%.
In the case of `CCCN1CCC(c2ccc(Nc3nc(Nc4cc(F)ccc4C(N)=O)c4cc[nH]c4n3)c(OC)c2)CC1`, the inhibition was -9.18%.
Still for that read-out and setting: the figure for `Fc1ccc(-c2nn3ccccc3c2-c2ccncc2)cc1` is 4.75%.
For `O=C(O[C@H]1CN[C@H](C#Cc2cc3ncnc(Nc4ccc(Cc5ccccc5)cc4)c3s2)C1)N1CCOCC1`, the inhibition is -2.8%.
As for `COc1ccc(-c2nn3ncccc3c2-c2ccnc(Nc3ccc4c(c3)OCCO4)n2)cc1`, the inhibition turned out to be 1.12%.
Same read-out and setting: in the case of `CN(C)CCOc1ccc(-c2nc(-c3ccncc3)c(-c3ccc4c(c3)CC/C4=N\O)[nH]2)cc1` it was -7.61%; in that of `CCN1CCC(CC(=O)Nc2n[nH]c3nnc(-c4cccc(F)c4F)cc23)CC1`, 4.45%.
Consider `COc1cccc(-c2c[nH]c3c(N/N=C/c4ccncc4)ncnc23)c1`, for which the inhibition worked out at 5.9%.
Same read-out and setting: in the case of `Fc1ccc(-c2nn3ncccc3c2-c2ccnc(Nc3ccc4c(c3)OCCO4)n2)cc1` it was -0.14%; in that of `COc1cc(Nc2nccc(Nc3ccc4c(C)n[nH]c4c3)n2)cc(OC)c1OC`, -4.29%; in that of `CC(C)COC(=O)c1ccc2c(c1)/C(=C/Nc1ccc(S(N)(=O)=O)cc1)C(=O)N2`, 11.9%.
As for `NS(=O)(=O)c1ccc(N/N=C2\C(=O)Nc3ccc4ncccc4c32)cc1`, the inhibition is -4.05%.
With `COc1cc(N2CCN(C(C)C)CC2)ccc1Nc1nc(Nc2ccc(F)cc2C(N)=O)c2cc[nH]c2n1`, the inhibition is -5.81%.
On to `CCn1c(-c2nonc2N)nc2c(C#CC(C)(C)O)ncc(OC3CCNCC3)c21`, for which the inhibition worked out at 14.6%.
On the same count and under the same terms, the figure for `CNC(=O)c1cccc(C#Cc2cncnc2Nc2ccc(OCc3cccc(F)c3)c(Cl)c2)c1` is 9.54%; for `Fc1cccc(COc2ccc(Nc3ncnc4sc(-c5ccco5)cc34)cc2Cl)c1` it is 1.93%; for `c1ccc(-c2nc3n(c2-c2ccc4c(c2)OCO4)CCC3)nc1` it is 4.69%.
Still for that read-out and setting: in the case of `O=S(=O)(CCNCc1ccc(-c2ccc3ncnc(Nc4ccc(OCc5cccc(F)c5)c(Cl)c4)c3c2)o1)c1ccccc1` it was 0.2%; in that of `COc1cc(/C=N/Nc2ncnc3[nH]ncc23)ccc1O`, -5.57%.
The same measure, in the same setting: in the case of `CS(=O)(=O)CCNCc1coc(-c2ccc3ncnc(Nc4ccc(OCc5ccccc5)cc4)c3c2)c1` it was -4%; in that of `COc1cc2c(cc1Nc1nc(Nc3ccsc3C(N)=O)c3cc[nH]c3n1)N(C(=O)CN(C)C)CCC2(C)C`, -6.17%.
